HP1b binding inh: HTS for Inhibitors of HP1-beta Chromodomain Interactions with Methylated Histone Tails | AlphaScreen HP1-beta / biotin-H3K9me3 peptide binding | Potency, µM (top dose mostly 114 µM), for the others: at the highest dose activity change, negative = inhibition, usual class: inhibitors | actives 0.56% (n = 390,000); further: potency means the concentration at half of the fitted maximal effect; nearly all actives have a fitted effect of over 70% in size
Target sequence (P83916 whole entry, looked up): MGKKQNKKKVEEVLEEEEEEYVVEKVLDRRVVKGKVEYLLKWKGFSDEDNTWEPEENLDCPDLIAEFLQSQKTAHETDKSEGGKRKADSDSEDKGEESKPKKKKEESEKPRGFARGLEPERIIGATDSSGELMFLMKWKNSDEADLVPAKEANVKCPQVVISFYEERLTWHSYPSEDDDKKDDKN
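HP1-beta protein (50 nM final) preincubated 30 min at room temperature with biotinylated H3(1-18)K9me3 peptide (50 nM) in PBS pH 7.4, 0.01% Tween-20, then compound added for 30 min. AlphaScreen streptavidin donor/nickel chelate acceptor beads (10 ug/mL final), 30 min dark, luminescence read.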
JMJD2A Tudor: qHTS Assay for Inhibitors of JMJD2A-Tudor Domain. Potency, µM (series often up to 114 µM), for the others: top-dose activity change, negative = inhibition, hits mostly inhibitors. actives 4.4% (n = 390,000). AlphaScreen JMJD2A-Tudor / H3K4me3 peptide binding. AID 504339, 2011. Lysine-specific demethylase 4A (Homo sapiens), O75164; further: potency means the concentration at half of the fitted maximal effect; on the % scale 0 is the no-effect control and ±100 the full control effect; nearly all actives have a fitted effect of over 50% in size
BAZ2B inh: qHTS Assay for Inhibitors of BAZ2B | AlphaScreen BAZ2B-H3K14Ac peptide displacement | Potency, µM (titrated, usually from 114 µM), inactives show at the highest dose activity change, negative = inhibition, usual class: inhibitors | actives 4.4% (n = 360,000) | AID 504333, 2011; further: potency means the concentration at half of the fitted maximal effect; on the % scale 0 is the no-effect control and ±100 the full control effect; nearly all actives have a fitted effect of over 60% in size
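BAZ2B (50 nM) with biotin-H3(5-23)K14Ac peptide (50 nM) in PBS pH 7.4, 0.01% Tween-20, preformed 30 min, then compound 30 min at room temperature; top concentration 110uM. AlphaScreen streptavidin donor/nickel chelate acceptor beads (10 ug/mL final), 20 min dark, signal read.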
G9a inh-1: qHTS Assay for Inhibitors of Histone Lysine Methyltransferase G9a. Histone-lysine N-methyltransferase EHMT2 (Homo sapiens), Q96KQ7. G9a H3K9 monomethylation, AlphaScreen, 2 h. Potency, µM (highest dose often 102 µM), inactives show at the top dose activity, negative = inhibition, actives largely listed as inhibitors. actives 8.8% (n = 350,000). AID 504332, 2011; further: potency means the concentration at half of the fitted maximal effect; on the % scale 0 is the no-effect control and ±100 the full control effect; nearly all actives have a fitted effect of over 75% in size
Target sequence (Q96KQ7 913-1193 limits assumed): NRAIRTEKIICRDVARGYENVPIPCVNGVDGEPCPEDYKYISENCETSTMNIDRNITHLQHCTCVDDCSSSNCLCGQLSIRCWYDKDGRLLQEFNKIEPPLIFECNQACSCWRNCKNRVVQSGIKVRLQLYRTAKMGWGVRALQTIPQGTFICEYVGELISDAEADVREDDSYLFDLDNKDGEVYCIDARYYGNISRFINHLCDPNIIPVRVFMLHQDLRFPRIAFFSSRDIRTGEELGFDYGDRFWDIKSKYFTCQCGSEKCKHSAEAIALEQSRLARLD
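Signal arises when biotinylated H3K9 peptide, once monomethylated, bridges streptavidin donor and antibody-captured acceptor beads. Enzyme at 20 nM was preincubated 15 min with test compounds; peptide 500 nM and SAM 20 uM then reacted for 2 h.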
GLS inh: qHTS for Inhibitors of Glutaminase (GLS) | Glutaminase kidney isoform, mitochondrial (Homo sapiens), O94925 | GLS enzymatic activity, qHTS titration | Potency, µM (highest dose often 45.5 µM), for inactives: top-dose activity change, negative = inhibition, usual class: inhibitors | actives 0.21% (n = 410,000) | AID 624170, 2012; further: potency means the concentration at half of the fitted maximal effect; on the % scale 0 is the no-effect control and ±100 the full control effect
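Enzyme dispensed in phosphate buffer (45 mM, pH 8.2, 0.02% Tween-20), compounds pinned in, then 1 mM L-glutamine solution and the glutamate oxidase–HRP–Amplex Red mix added; fluorescence read immediately and again after 30 min at room temperature.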
JMJD2E inh: Confirmation qHTS Assay for Inhibitors of Human Jumonji Domain Containing 2E (JMJD2E) | Recombinant JMJD2E, FDH-coupled NADH fluorescence (FDH is formaldehyde dehydrogenase) | Potency, µM (doses to about 56.8 µM), for the others: at the highest dose activity change, negative = inhibition, actives largely listed as inhibitors | shares compounds with JMJD2A Tudor | actives 93% (n = 140) | AID 2677, 2010
FDH counter: Counterscreen for JMJD2E Inhibitors: qHTS Assay for Inhibitors of Formaldehyde Dehydrogenase (FDH); shares compounds with JMJD2A Tudor; AID 2680, 2010; actives 10% (n = 140); Potency, µM (top dose mostly 56.7 µM), without a hit: top-dose activity, negative = inhibition, usual class: inhibitors; FDH enzyme assay, NADH fluorescence kinetic
G9a inh-2: qHTS Assay for Inhibitors of Histone Lysine Methyltransferase G9a: Hit Confirmation; shares compounds with JMJD2A Tudor; actives 89% (n = 370); Potency, µM, actives largely listed as inhibitors; G9a H3K9 monomethylation, AlphaScreen, 2 h; further: potency means the concentration at half of the fitted maximal effect; nearly all actives have a fitted effect of over 65% in size
RGS4 inh: qHTS for Inhibitors of Regulator of G Protein Signaling(RGS) 4: Hit Validation | shares compounds with JMJD2A Tudor | RGS4 GAP activity, Transcreener GDP fluorescence polarization | Potency, µM, usual class: inhibitors | actives 80% (n = 25) | AID 602388, 2012
Target sequence (P49798 whole entry, looked up): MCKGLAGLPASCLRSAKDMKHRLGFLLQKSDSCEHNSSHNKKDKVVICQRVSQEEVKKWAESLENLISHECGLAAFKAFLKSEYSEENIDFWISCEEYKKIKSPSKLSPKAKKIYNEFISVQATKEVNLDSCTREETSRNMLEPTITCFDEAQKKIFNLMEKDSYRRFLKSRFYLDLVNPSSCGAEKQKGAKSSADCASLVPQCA
Active calls of the source: *; ? = inconclusive; . = not tested or not shown; [ ] = another dose, or the depositor's remark. An excerpt weighted towards active compounds, which were near 10% of everything screened. The call rests on the fitted dose curve; in most records, active means well fitted curve in the direction sought with a large enough effect; inconclusive means small, poorly fitted or top-dose-only effect, or another doubt; inactive means no such curve, though single readings can be large; an effect the other way counts as inactive or inconclusive.

SMILES | HP1b binding inh | JMJD2A Tudor | BAZ2B inh | G9a inh-1 | GLS inh | G9a inh-2 | others
CCOc1cc(CN2CCN(S(=O)(=O)c3ccc(C)cc3)CC2)ccc1OC | ? | 25µM* | 50µM* | 0.89µM* | -8% | 32*
CCOCCOC(=O)c1[nH]c2c(c1C)C(=O)CC(c1ccc(N(C)C)cc1)C2 (centres undefined) | 3% | ? | ? | ? | 5% | ?
COc1ccc(-c2nc(-c3ccccc3)[nH]c(=O)c2C#N)cc1 | 18% | -17% | 7% | 3% | 21% | .
Cc1ccc(C)c(S(=O)(=O)N2CCN(Cc3ccc(O)c4ncccc34)CC2)c1 | 32% | -14% | . | -38% | 0% | . | JMJD2E inh=35µM*;FDH counter=?
CCOc1ccc(/C=C/[N+](=O)[O-])c2ccccc12 | -19% | ? | -31% | ? | 51% | .
O=C1CC(c2ccccc2)Cc2[nH]c(=O)c(-c3nc(-c4ccc(F)cc4)cs3)cc21 (centres undefined) | 31% | 22µM* | 13µM* | 0.63µM* | 5% | 2.5*
CCc1ccc(NC(=O)NCC2CCN(c3ccc(OC)cc3)C2)cc1 (centres undefined) | 4% | -34% | -36% | ? | 15% | 0.89*
O=c1[nH]c2cc3c(cc2cc1CN(Cc1cccs1)Cc1nnnn1Cc1ccco1)OCCO3 | -24% | ? | . | ? | 6% | . | RGS4 inh=9.5*
COc1ccc(-c2ccc(C(=O)C3CC3)cc2)cc1 | 57% | -7% | -7% | 21% | 7% | .
COc1cccc(CNC(=O)c2cc(-c3cccc(OC)c3)n[nH]2)c1 | 15% | -24% | -7% | -7%[59 µM] | -1% | .
COc1ccc(NC(=O)Nc2nnc(-c3ccccc3SCc3ccccc3)s2)cc1 | 29% | -17% | -7% | -16% | 0% | .
Cn1c(SCC(=O)Nc2ccc3c(c2)oc2ccccc23)nnc1-c1ccccc1 | -2% | ? | 1% | 2µM* | -8% | 7.1*
Cc1nc2c(Cl)cccc2c2c1CC(CBr)O2 (centres undefined) | 48% | 14% | -3% | 13%[2.33 µM] | -3% | .
CCC(C)c1ccc(NC(=O)Nc2cccnc2)cc1 (centres undefined) | 31% | -27% | -24% | 54% | -2% | .
CCn1nnnc1NCc1ccc(N2CCCC2)cc1 | ? | 20µM* | -26% | ? | 3% | 10*
O=C(NCCN1CCOCC1)NC1(C(F)(F)F)Oc2ccccc2O1 | 47% | -2% | 9% | ? | 0% | ?
Cc1ccc(CNc2ccc3c(c2)ncn3C)cc1 | -15% | ? | ? | 0.71µM* | ? | 8.9*
Cc1ccc(N2NC3(CCN(C(N)=O)CC3)NC2=O)cc1 | 31% | -17% | -19% | 0.71µM* | 13% | 40*
CCc1ccc2oc(-c3cc(N)ccc3O)nc2c1 | 4% | -35% | -5% | ? | 35% | ?
COc1ccc(-c2nnc(SCC(=O)NC(=O)Cc3ccccc3)n2C)cc1 | 35% | 5% | 6% | ? | -11% | ?
COc1ccccc1OCCN1C(=O)S/C(=C\c2ccco2)C1=O | -32% | -31% | ? | ? | 2% | .
CCOC(=O)c1c(C)oc2ccc(OS(C)(=O)=O)cc12 | 40% | -4% | -14% | 23% | 1% | .
COc1ccc(C(=O)COC(=O)CN2CC(=O)Oc3ccccc32)cc1Br | -7% | 35µM* | 25µM* | ? | -9% | 25*
COC(=O)Cc1sc(-c2ccccn2)nc1-c1ccccc1 | ? | -26% | 10% | 2.2µM* | -16% | 5*
N=C(N)SCc1ccccc1Cl | 42% | -3% | 1% | 11% | -2% | .
SMILES | HP1b binding inh | JMJD2A Tudor | BAZ2B inh | G9a inh-1 | GLS inh | G9a inh-2 | others
CCOC(=O)c1nnc(-c2ccc(C)cc2)nc1Sc1ccccc1Cl | 0% | ? | -27% | ? | 4% | .
Cc1ccc(NC(=O)CC2SC3=NCCCN3C2=O)c(C)c1 (centres undefined) | 4% | 20%[11.4 µM] | 2% | 0.71µM* | -7% | 4.5*
O=C(NN1CCOCC1)c1ccccc1F | 29% | -11% | 0% | . | -11% | .
O=C1CCC(C(=O)N2CCCC(C(=O)c3ccc4ccccc4c3)C2)=NN1 (centres undefined) | 44% | -17% | -17% | ? | 0% | .
Clc1cccc(Cl)c1CNc1ccc(N2CCCC2)cc1 | 18µM* | 18µM* | 20µM* | 1.8µM* | 7.1µM* | 4* | RGS4 inh=9.5*
Cc1ccc(NC(=O)COC(=O)c2c(-c3ccccc3)noc2C)c(C)c1 | 38% | -4% | 11% | 0%[12.7 µM] | -5% | .
O=C(CN1CCN(c2ccc(O)cc2)CC1)Nc1ccccc1C(=O)NCCc1ccccc1 | ? | ? | -7% | ? | 36% | 1.3*
CC(=O)Cn1c(CN2CC(C)CC(C)C2)nc2c1c(=O)n(C)c(=O)n2C (centres undefined) | 25% | -8%[57.1 µM] | 3% | 11% | 1% | .
CCOc1ccc(N/C(C)=C/C(=O)c2ccc3c(c2)OCCO3)cc1 | -30% | ? | ? | . | 2% | .
O=C(CSc1oc(-c2cccs2)nc1S(=O)(=O)c1ccccc1)NC1CCCCC1 | 6% | -13% | -35% | -10%[2.33 µM] | -1% | .
Cc1ccc(C(=O)Nc2ncc(C)s2)s1 | -6% | -15% | -2% | ? | 6% | .
O=C(COc1ccc(Cl)cc1)Nc1nnc(S(=O)(=O)N2CCc3ccccc32)s1 | -9% | ? | ? | 0.89µM* | 14% | 45*

Bioassay records from PubChem.
